Laboratory results reported in PubChem BioAssay (Tox21).
Results filed as inconclusive are left out. Unmarked numbers belong to inactive results. The call rests on the fitted dose curve.

These molecules were tested against Vitamin D3 receptor (Homo sapiens) (UniProt P11473) (assay: qHTS assay to identify small molecule agonists of the vitamin D receptor (VDR) signaling pathway (AID 743222)). Conditions: HEK293T VDR-UAS-bla, beta-lactamase FRET ratio, 16 h; series mostly up to 63.5 µM; activation: at the top concentration.
Excerpt: National Center for Advancing Translational Sciences [NCATS]
NIH Chemical Genomics Center [NCGC]
U.S. Environmental Protection Agency [EPA]
National Institutes of Environmental Health Sciences [NIEHS]
National Toxicology Program [NTP]
U.S. Food and Drug Administration [FDA]
The vitamin D receptor (VDR), a member of nuclear hormone receptor superfamily, plays a critical role in calcium homeostasis and bone metabolism. It is also involved in cell differentiation and growth, and thrombogenicity.
Tox21 Assay Protocol Summary:
VDR-bla cells were dispensed at 2,000 cells/6 uL/well into black wall/clear-bottom 1536-well plates using a Multidrop Combi (Thermo Fisher Scientific, Waltham, MA) dispenser. After the assay plates were incubated at a 37C and 5% CO2 for 4 h, 23 nL of compounds dissolved in DMSO, positive controls or DMSO only was transferred to the assay plate by a Pintool station (Kalypsys, San Diego, CA). The plates were incubated at 37C and 5% CO2 for 16 h. After 1 uL of LiveBLAzerTM B/G FRET substrate was added using a Bioraptr Flying Reagent Dispenser (FRD) workstation (Beckman Coulter, Indianapolis, IN, USA), the plates were incubated at room temperature for 2 h, and fluorescence intensity was measured by an Envision plate reader (PerkinElmer, Shelton, CT).
On the % scale 0 is the no-effect control and ±100 the full control effect.

Chain of Vitamin D3 receptor (Homo sapiens) (P11473 whole entry, looked up): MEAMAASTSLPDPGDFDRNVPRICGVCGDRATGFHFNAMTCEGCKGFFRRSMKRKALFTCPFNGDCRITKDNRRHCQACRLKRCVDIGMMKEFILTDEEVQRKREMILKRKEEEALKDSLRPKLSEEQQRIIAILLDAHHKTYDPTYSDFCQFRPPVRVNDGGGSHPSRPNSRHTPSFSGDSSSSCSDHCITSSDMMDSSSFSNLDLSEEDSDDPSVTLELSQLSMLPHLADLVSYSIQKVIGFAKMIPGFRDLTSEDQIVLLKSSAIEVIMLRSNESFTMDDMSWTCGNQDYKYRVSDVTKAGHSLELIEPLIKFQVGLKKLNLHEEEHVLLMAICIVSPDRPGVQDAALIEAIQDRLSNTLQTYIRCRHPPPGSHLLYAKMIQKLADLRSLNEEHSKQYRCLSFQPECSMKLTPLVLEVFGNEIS

Row | SMILES | activation
1 | CCN[C@H]1C[C@H](C)S(=O)(=O)c2sc(S(N)(=O)=O)cc21 | 10.2%
2 | O=C1CCCCCCCCCCCCCCO1 | 8.04%
3 | C=C(C)C(=O)OCC1CCCO1 (stereo not given) | 3.87%
4 | O=S(=O)(O)c1cc(O)c(O)c(S(=O)(=O)O)c1 | 5.55%
5 | COc1cc2c(cc1OC)-c1cc3ccc(OC)c(OC)c3c[n+]1CC2 | -18.5% [at 81.1 µM]
6 | CC(C)(C)C(=O)Oc1ccc(S(=O)(=O)Nc2ccccc2C(=O)NCC(=O)O)cc1 | 11.8%
7 | CCCCOC(=O)CCC(C)=O | -10.2%
8 | CCOc1ccc2nc(S(N)(=O)=O)sc2c1 | -0.246%
9 | CCOC(=O)c1ccccc1 | 8.44%
10 | CCOC(=O)OC(C)OC1=C(C(=O)Nc2ccccn2)N(C)S(=O)(=O)c2ccccc21 (stereo not given) | -0.529%
11 | NC(=O)N1c2ccccc2CC(=O)c2ccccc21 | 0.124%
12 | CCCCc1ccc2c(n1)[C@@H](c1ccc(OC)cc1C[C@H](C)C(=O)O)[C@H](C(=O)O)[C@H]2c1ccc2c(c1)OCO2 | 1.07%
13 | Cc1cc(C)c(N=Nc2c(O)c(S(=O)(=O)O)cc3cc(S(=O)(=O)O)ccc23)cc1C | 0.83% [at 6.01 µM]
14 | CC(C)(C)OC(=O)c1cccc(N)c1 | 1.29% [at 81.1 µM]
15 | CC(=O)c1cnccn1 | -5.77% [at 81.1 µM]
16 | C=CCOCC(O)CO (stereo not given) | 0.578%
17 | Cc1ccc(-c2ncc(Cl)cc2-c2ccc(S(C)(=O)=O)cc2)cn1 | -5.48%
18 | c1ccc(CCc2ccccc2)cc1 | -0.571%
19 | CC1=C(C/C=C(\C)CCC[C@H](C)CCC[C@H](C)CCCC(C)C)C(=O)c2ccccc2C1=O | 0.261%
20 | CCCCCCCCCC[N+](C)(C)[O-] | 4.3%

Row | SMILES | activation
21 | CCCO[Si](OCCC)(OCCC)OCCC | 2.44%
22 | CC(=O)c1ccccc1[N+](=O)[O-] | -9.53%
23 | Cc1c(N)c(=O)n(-c2ccccc2)n1C | 10.4%
24 | CCOC(=O)COc1cc(-n2ncc(C(F)(F)F)c(C)c2=O)c(F)cc1Cl | 0.946%
25 | CC(C)=CCC/C(C)=C/C#N | -7.27% [at 81.1 µM]
26 | C=COC(=O)C(C)(CC)CCC(C)C (stereo not given) | 0.144%
27 | COc1ccccc1OCC1CNC(=O)O1 (stereo not given) | -4.39%
28 | CC(C)(C)C(=O)c1ccccc1 | 3.04%
29 | CC(C)(CCC(=O)O)C(=O)O | 7.85% [at 81.1 µM]
30 | CCCCOCCOC(=O)COc1cc(Cl)c(Cl)cc1Cl | -5.95%
31 | CN1CCN(c2cc3c(nn2)Oc2ccccc2N3C)CC1 | 6.32% [at 29.5 µM]
32 | NO | 0.829% [at 81.1 µM]
33 | CC1OC1C1CCC2(C)OC2C1 (stereo not given) | 3.9%
34 | CC(COc1ccccc1)NN (stereo not given) | -5.61%
35 | CC1CCC(CO)CC1 (stereo not given) | 1.49% [at 81.1 µM]
36 | O=[N+]([O-])c1ccc(/C=N\O)o1 | 0.522%
37 | CNCC(O)c1ccc(O)c(O)c1 (stereo not given) | 0.574%
38 | c1coc(CNc2ncnc3nc[nH]c23)c1 | 9.49%
39 | Cc1ccnc(NS(=O)(=O)c2ccc(N)cc2)n1 | 10.9%
40 | CCOC(=O)C1=NOC(c2ccccc2)(c2ccccc2)C1 | 4.06%
